Paper PMC10726135, “HNF4α isoforms regulate the circadian balance between carbohydrate and lipid metabolism in the liver”
In all, about 18,000 sequences were measured (“log2 normalized intensity”: median about 0.39, highest 2% from about 6.6 on). The list comes from a sample in which the highest values are over-represented; it also holds similar and randomly drawn sequences.

These sequences were tested against T1, HNF4alpha2 (COS-7 nuclear extract) (Homo sapiens, UniProt P41235 1-474) (assay: protein-binding microarray; COS-7 nuclear extract on double-stranded Agilent 4x180k PBM; binding buffer, salt, pH and temperature not given in the material; high values mean tight binding). Details: chain copies: 2; label: 3' end of strand 1 on the slide; dsDNA, one strand shown.
T1 sequence: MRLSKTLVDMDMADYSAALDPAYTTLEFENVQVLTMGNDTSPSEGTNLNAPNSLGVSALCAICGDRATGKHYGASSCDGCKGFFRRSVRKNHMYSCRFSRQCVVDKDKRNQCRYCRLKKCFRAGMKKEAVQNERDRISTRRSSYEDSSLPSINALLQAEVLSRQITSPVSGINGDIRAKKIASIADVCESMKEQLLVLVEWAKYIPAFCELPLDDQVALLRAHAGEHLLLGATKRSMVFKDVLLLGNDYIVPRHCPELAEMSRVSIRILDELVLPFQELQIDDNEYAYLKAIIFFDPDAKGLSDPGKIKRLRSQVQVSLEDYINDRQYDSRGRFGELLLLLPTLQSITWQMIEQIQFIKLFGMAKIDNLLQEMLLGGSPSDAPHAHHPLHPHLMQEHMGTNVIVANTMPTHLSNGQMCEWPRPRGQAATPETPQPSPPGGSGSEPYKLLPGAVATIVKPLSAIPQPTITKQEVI
In short: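 Double-stranded oligonucleotides of ~60 nt, representing ~44,000 test sequences in quadruplicate, made up a custom Agilent SurePrint G3 4x180k array. Nuclear extracts from COS-7 cells transiently transfected by CaPO4 with a human HNF4α isoform expression vector were applied, and bound HNF4α was imaged at 2-µm resolution on an Agilent G2565CA scanner. Binding signal refers to the background-corrected, normalized gProcessedSignal output of Agilent software.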

Sequence | binding signal
TAAGTCACTGGGCTGATGACCTTTGACTGAGCCTAGGGAGATTAGAGTATCGGTCGA | 7.08 log2 normalized intensity
TCCTTCAGCGTGAACTTTGACATGAGAGAAGCCTAGGGAGATTAGAGTATCGGTCGA | 3.66 log2 normalized intensity
GTAACCTTTGCCCCCCAAGTTGAAGCCATCGCCTAGGGAGATTAGAGTATCGGTCGA | 5.16 log2 normalized intensity
CCTAAAATTGACCTTTGATCACTCATGGGCGCCTAGGGAGATTAGAGTATCGGTCGA | 8.21 log2 normalized intensity
ATCTCCAAACGAGACTTTGGACTTTGGACTGCCTAGGGAGATTAGAGTATCGGTCGA | 11.8 log2 normalized intensity
TGTCTCCCTCTGCAGCAAAGTCCAGGCATAGCCTAGGGAGATTAGAGTATCGGTCGA | 1.13 log2 normalized intensity
CACCTTCAGTCACACTGTTTGCGCAAACTAGCCTAGGGAGATTAGAGTATCGGTCGA | -0.824 log2 normalized intensity
GCTGAGGAATTTGGACTTCAGCCCAGGCTGGCCTAGGGAGATTAGAGTATCGGTCGA | 3.66 log2 normalized intensity
GGGTGAAAGGGACTCATCTCCAAACGAGACGCCTAGGGAGATTAGAGTATCGGTCGA | -0.986 log2 normalized intensity
CCTGTACCTAGAATTCTTTCACTCCCTTTTGCCTAGGGAGATTAGAGTATCGGTCGA | 1.12 log2 normalized intensity
AAGTGTGGTCAAGGGTCAGTTTCTGAGAGTGCCTAGGGAGATTAGAGTATCGGTCGA | 3.65 log2 normalized intensity
GTGGTCATGTAGGTGTCTCAGGAATGTCCTGCCTAGGGAGATTAGAGTATCGGTCGA | 1.85 log2 normalized intensity
AAAGGGGAAAAGGTCAAATACCAAAATGTGGCCTAGGGAGATTAGAGTATCGGTCGA | 1.8 log2 normalized intensity
GCATTCCACCAAATCTTACCTAAGGAAGTTGCCTAGGGAGATTAGAGTATCGGTCGA | -0.954 log2 normalized intensity
GTCTAGATGCTGGGCAGCTTGTGTGCGTTTGCCTAGGGAGATTAGAGTATCGGTCGA | 1.56 log2 normalized intensity
TTTTCCTTGGCTGTGCTGCCCTTTGCCCTTGCCTAGGGAGATTAGAGTATCGGTCGA | 7.6 log2 normalized intensity
TTCACCCCATTTTGTCCCTCCCTGCAGCTGGCCTAGGGAGATTAGAGTATCGGTCGA | 4.07 log2 normalized intensity
GAGACCCATTTTGGACTTTGACCTCCAAAAGCCTAGGGAGATTAGAGTATCGGTCGA | 10.7 log2 normalized intensity
AAGACAGGGGCTATTTCTGACCTTTGCACCGCCTAGGGAGATTAGAGTATCGGTCGA | 9.65 log2 normalized intensity
GCTGTCTACTCTGGGGGTCAGCAATGGTAAGCCTAGGGAGATTAGAGTATCGGTCGA | 1.8 log2 normalized intensity
TCAGGCCATTTCACCTTTGCCCTGTCAGTCGCCTAGGGAGATTAGAGTATCGGTCGA | 5.88 log2 normalized intensity
TGGACTTTGAACCTCTCTTCTTTTTCGTCTGCCTAGGGAGATTAGAGTATCGGTCGA | 6.71 log2 normalized intensity

Sequence | binding signal
CCTGTCCAAAGGTCATCTGTCACTCTAGATGCCTAGGGAGATTAGAGTATCGGTCGA | 5.47 log2 normalized intensity
ACCACTTTGAAATAGTGACCTCTGCTGGCCGCCTAGGGAGATTAGAGTATCGGTCGA | 2.65 log2 normalized intensity
GTGCTCCCTCCCCCTGCATGAACCTTTGCTGCCTAGGGAGATTAGAGTATCGGTCGA | 3.19 log2 normalized intensity
AAAGAGATTGGACTTTGGCCTGTGAATCCAGCCTAGGGAGATTAGAGTATCGGTCGA | 8.37 log2 normalized intensity
TTTTAAGGTCTGGCATTCTTTTTGACCTTTGCCTAGGGAGATTAGAGTATCGGTCGA | 7.55 log2 normalized intensity
TTGGACTTTGACCTCCAAAATTATAAGTCAGCCTAGGGAGATTAGAGTATCGGTCGA | 8.25 log2 normalized intensity
TGCCATTCTTCCAGTTGTGTGCACAAGAGGGCCTAGGGAGATTAGAGTATCGGTCGA | 1.7 log2 normalized intensity
TTGTGAGTCCAAAGGTCAGCCGGGGAAGGTGCCTAGGGAGATTAGAGTATCGGTCGA | 6.71 log2 normalized intensity
GGGGGTAAAGTGGATTGCTGGCCTTTTATCGCCTAGGGAGATTAGAGTATCGGTCGA | 0.814 log2 normalized intensity
AATGGAAGAATCACAGTGTGGGGCAAATCTGCCTAGGGAGATTAGAGTATCGGTCGA | -0.752 log2 normalized intensity
CTTATCTTTGACCTTACCAGCCCACTCTTAGCCTAGGGAGATTAGAGTATCGGTCGA | 1.9 log2 normalized intensity
CACCCCCATGCAAGTTCCCACAGAGCCCACGCCTAGGGAGATTAGAGTATCGGTCGA | 4.54 log2 normalized intensity
ATTCCCTCCAGCAGGGGATGCCCTTTGACCGCCTAGGGAGATTAGAGTATCGGTCGA | 8.91 log2 normalized intensity
TCTTCTTCTGGGGACTTCGGTCTTTTTTCTGCCTAGGGAGATTAGAGTATCGGTCGA | 2.18 log2 normalized intensity
CCTTTGGACTGTCCTTTGCTAGATTCTTTCGCCTAGGGAGATTAGAGTATCGGTCGA | 2.01 log2 normalized intensity
GGAAAGAACAGGTCAAAGGTCAGTTTCTTTGCCTAGGGAGATTAGAGTATCGGTCGA | 7.28 log2 normalized intensity
GGAGAAGTTTTATGGCAGGGTCGGAATGTCGCCTAGGGAGATTAGAGTATCGGTCGA | 1.55 log2 normalized intensity
CAGTTTTTGTTTGCACCTCACAGGAAGAACGCCTAGGGAGATTAGAGTATCGGTCGA | 1.15 log2 normalized intensity
CAGGGTGGGGTCTCGCTGCTTCGGCCTTTGGCCTAGGGAGATTAGAGTATCGGTCGA | 1.33 log2 normalized intensity
ACTTTGGAACTCAGTTAATGTACAGAGTATGCCTAGGGAGATTAGAGTATCGGTCGA | 0.375 log2 normalized intensity
GAACTTTGACCACCTACTGTTTGTGCAGAGGCCTAGGGAGATTAGAGTATCGGTCGA | 4.13 log2 normalized intensity
TGAGCAGGCAGTGTCACAGAAATCATGTAGGCCTAGGGAGATTAGAGTATCGGTCGA | 0.722 log2 normalized intensity

Sequence | binding signal
CAAAGTCCGCTTGCCTGAGGGTCATGACTAGCCTAGGGAGATTAGAGTATCGGTCGA | 2.26 log2 normalized intensity
GAGTTTAGGCATTCTTAGACACAGTCTGAGGCCTAGGGAGATTAGAGTATCGGTCGA | -0.227 log2 normalized intensity
CAAGCTTGATCCAGGATCCTTCTTGACCAGGCCTAGGGAGATTAGAGTATCGGTCGA | 0.316 log2 normalized intensity
CCATCAGTGGACTTTGACCTTGTTTTCAATGCCTAGGGAGATTAGAGTATCGGTCGA | 9.03 log2 normalized intensity
GGACAATCATTGTGCAACCTGGACATTGGCGCCTAGGGAGATTAGAGTATCGGTCGA | 2.08 log2 normalized intensity
CTCCAAACATCTTTGGTATGGACTGATATTGCCTAGGGAGATTAGAGTATCGGTCGA | 1.5 log2 normalized intensity
CAGTTTGGACTTTGATCCTGATGACTGCAGGCCTAGGGAGATTAGAGTATCGGTCGA | 7.49 log2 normalized intensity
GACCTTGTTTTCAATGACTACCTGTTACCCGCCTAGGGAGATTAGAGTATCGGTCGA | 1.45 log2 normalized intensity
CTGGCAGCACCTGAAGAATTTGGACTTTGCGCCTAGGGAGATTAGAGTATCGGTCGA | 7.7 log2 normalized intensity
ATATCTATATGTTTACATATCACTGTACTCGCCTAGGGAGATTAGAGTATCGGTCGA | 2.08 log2 normalized intensity
CCCAAGATGGATTGGGTCCACACATTCCTAGCCTAGGGAGATTAGAGTATCGGTCGA | -0.811 log2 normalized intensity
GAGGAGAGAGTAAATAATTGATGAAACAGGGCCTAGGGAGATTAGAGTATCGGTCGA | -0.991 log2 normalized intensity
AGCAAAGGTCATCCTGGGCTACCGATATGAGCCTAGGGAGATTAGAGTATCGGTCGA | 0.737 log2 normalized intensity
CAGTTTGACCTTTGCATTCTTACCCAAGCCGCCTAGGGAGATTAGAGTATCGGTCGA | 4.4 log2 normalized intensity
GGATGCCCTTTGACCTCTGCTTCCTGCTACGCCTAGGGAGATTAGAGTATCGGTCGA | 5.58 log2 normalized intensity
CCACTCTCATGGTCAATATTTTCTTTGTGCGCCTAGGGAGATTAGAGTATCGGTCGA | 1.63 log2 normalized intensity
TTAGGATGACCTTTAGATTCTTACAGGCAAGCCTAGGGAGATTAGAGTATCGGTCGA | 3.63 log2 normalized intensity
GTTTAACTGACCCAGGGAGAAAGGTCAGGGGCCTAGGGAGATTAGAGTATCGGTCGA | 2.86 log2 normalized intensity
ACTGACCTTTGAGAGTCAACACTGAAATAGGCCTAGGGAGATTAGAGTATCGGTCGA | 1.42 log2 normalized intensity
TCAGTTTCATTGCACTTTGCCCTCTCTTCAGCCTAGGGAGATTAGAGTATCGGTCGA | 6.57 log2 normalized intensity
CGGGTATGTGGGGCGTGTGTTAGACTTTGGGCCTAGGGAGATTAGAGTATCGGTCGA | 4.22 log2 normalized intensity
GGAGGACTTTGGAATGGCAGTGCTTGTCCAGCCTAGGGAGATTAGAGTATCGGTCGA | 1.83 log2 normalized intensity

Sequence | binding signal
TTTGCAACCTTTGATAACCTACAACCTTCTGCCTAGGGAGATTAGAGTATCGGTCGA | 0.304 log2 normalized intensity
AGGGAGGGGAGAGGGGGTTAAAGGTTATTTGCCTAGGGAGATTAGAGTATCGGTCGA | 4.97 log2 normalized intensity
AGATCCGAAGTCTAGGACGTTATCAGCAGGGCCTAGGGAGATTAGAGTATCGGTCGA | 0.0613 log2 normalized intensity
AAAGGTCATTTCTGCTTGCAACCAAAGGAGGCCTAGGGAGATTAGAGTATCGGTCGA | 1.52 log2 normalized intensity
CCTTGGGTCTGTAATCTCACAACTCAGAAGGCCTAGGGAGATTAGAGTATCGGTCGA | 0.23 log2 normalized intensity
GGTCAAAGGTCAGTTTCTTTAAGACAAGTGGCCTAGGGAGATTAGAGTATCGGTCGA | 5.53 log2 normalized intensity
GTGAGTGGACTTTGGTCCTGGTCAGACTTGGCCTAGGGAGATTAGAGTATCGGTCGA | 5.76 log2 normalized intensity
TTCATCCCCACCCCCACTGCCTGACCCCAAGCCTAGGGAGATTAGAGTATCGGTCGA | 7.59 log2 normalized intensity
CCACCCACACTGCAGCAAAACTTTAGGACTGCCTAGGGAGATTAGAGTATCGGTCGA | 0.141 log2 normalized intensity
GGTGTAAGCTCTGGAGTCCAAAGGTCAGCAGCCTAGGGAGATTAGAGTATCGGTCGA | 8.34 log2 normalized intensity
TCACAGTGTGGGGCAAATCTGAGGTCAAAGGCCTAGGGAGATTAGAGTATCGGTCGA | 2.22 log2 normalized intensity
ACACACACATTGCAGTATGCCCCCCCACCCGCCTAGGGAGATTAGAGTATCGGTCGA | 6.13 log2 normalized intensity
TCCTCCAAAACCCAGTTCATAGGTCAATTCGCCTAGGGAGATTAGAGTATCGGTCGA | 4.02 log2 normalized intensity
CTGCAAAGAAGTCAAACTTTGGACCCACTGGCCTAGGGAGATTAGAGTATCGGTCGA | 5.97 log2 normalized intensity
CAAAGCCCCTTTCCACTCTACCGTCCTCCCGCCTAGGGAGATTAGAGTATCGGTCGA | 1.91 log2 normalized intensity
GACTTTGAACTTCATGTGTGGTGCAGATTCGCCTAGGGAGATTAGAGTATCGGTCGA | 1.97 log2 normalized intensity
CTTTCTCCTCCCCTCCCCTCCCCCCACTCAGCCTAGGGAGATTAGAGTATCGGTCGA | 6.94 log2 normalized intensity
TATGAGAGAGAGAGAGAGGTGGGCAAAGGTGCCTAGGGAGATTAGAGTATCGGTCGA | 1.53 log2 normalized intensity
GAACAGCAAGACTTTGGCCCTGCAGACTTTGCCTAGGGAGATTAGAGTATCGGTCGA | 2.09 log2 normalized intensity
TACCTGTGCAGATATTTAACCTTTGATCTGGCCTAGGGAGATTAGAGTATCGGTCGA | 7.34 log2 normalized intensity
